# Data: PubChem BioAssay (EPA / NIEHS)
# Active and inactive are the calls of the source. How the source made its calls: active means hit-call score of the fitted dose curve at least 0.9, where 1 is the maximum; inactive means score below 0.9.
# Molecular target: Transcription factor Sp1 (Homo sapiens) (UniProt P08047)
# Assay: ATG_Sp1_CIS: Attagene CIS-FACTORIAL HepG2 Assay for human Specificity Protein 1 (Sp1) (AID 2282961)
# Details: HepG2 Sp1 cis-reporter transcription, actives raise or lower the signal
# Description: ATG_CIS is a cell-based, multiplexed-readout assay that uses HepG2, a human liver cell line, with measurements taken at 24 hours after chemical dosing in a 24-well plate.ATG_Sp1_CIS is one of 52 assay component(s) measured or calculated from the ATG_CIS assay. It is designed to make measurements of mRNA induction, a form of inducible reporter, as detected with fluorescence intensity signals by Reverse transcription polymerase chain reaction (RT-PCR) and Capillary electrophoresis technology.Data from the assay component ATG_Sp1_CIS was analyzed into 1 assay endpoint. This assay endpoint, ATG_Sp1_CIS, was analyzed with bidirectional fitting relative to DMSO as the negative control and baseline of activity. Using a type of inducible reporter, measures of mRNA for gain or loss-of-signal activity can be used to understand the reporter gene at the transcription factor-level as they relate to the gene SP1. Furthermore, this assay endpoint can be referred to as a primary readout, because this assay has produced multiple assay endpoints where this one serves a reporter gene function. To generalize the intended target to other relatable targets, this assay endpoint is annotated to the dna binding intended target family, where the subfamily is zinc finger.
# Human liver HepG2 cells are transiently transfected with multiple reporter transcription units (MRTUs) in 6-well plates using FuGene 6 reagent (Roche; 3 ml FuGene/1 mg DNA). The MRTU constructs are regulated by a cis-regulating element (promoter). […] A major difference between the CIS and TRANS system is that in CIS activities of endogenous TFs are measured, whereas the TRANS assay evaluates changes in activities of exogenous, chimeric NR-Gal4 proteins. […] At the end of 24 hour incubation, total RNA was isolated using TriZol reagent (Invitrogen). The isolated RNA is then reverse-transcribed using oligo(dT) primer and Mo-MLV reverse transcriptase (Invitrogen) with DNAse I (Ambion) treatment for 30 min. The one-tenth of the produced cDNA was amplified by PCR using Taq DNA polymerase (Invitrogen) and two reporter sequence-specific primers. The PCR products were fluorescently labeled by primer extension with 6-arboxyfluorescein (6-FAM) 5'-labeled reporter sequence-specific primer (2 min at 95 C, 20 s at 68 C and 10 min at 72 C) and these products were digested with 5U of HpaI (New England Biolabs) for 2h at 37 C. The fragments were purified using Qiaquick PCR columns (Qiagen), analyzed on an ABI 3130xL genetic analyzer (Applied Biosystems) with peak positions identified by using a set of X-rhodamine (ROX)-labeled MapMarker1000 molecular weight standards (BioVentures). The raw capillary electrophoresis data was processed using Attagraph software (Attagene).
# Chain of Transcription factor Sp1 (Homo sapiens) (P08047 whole entry, looked up): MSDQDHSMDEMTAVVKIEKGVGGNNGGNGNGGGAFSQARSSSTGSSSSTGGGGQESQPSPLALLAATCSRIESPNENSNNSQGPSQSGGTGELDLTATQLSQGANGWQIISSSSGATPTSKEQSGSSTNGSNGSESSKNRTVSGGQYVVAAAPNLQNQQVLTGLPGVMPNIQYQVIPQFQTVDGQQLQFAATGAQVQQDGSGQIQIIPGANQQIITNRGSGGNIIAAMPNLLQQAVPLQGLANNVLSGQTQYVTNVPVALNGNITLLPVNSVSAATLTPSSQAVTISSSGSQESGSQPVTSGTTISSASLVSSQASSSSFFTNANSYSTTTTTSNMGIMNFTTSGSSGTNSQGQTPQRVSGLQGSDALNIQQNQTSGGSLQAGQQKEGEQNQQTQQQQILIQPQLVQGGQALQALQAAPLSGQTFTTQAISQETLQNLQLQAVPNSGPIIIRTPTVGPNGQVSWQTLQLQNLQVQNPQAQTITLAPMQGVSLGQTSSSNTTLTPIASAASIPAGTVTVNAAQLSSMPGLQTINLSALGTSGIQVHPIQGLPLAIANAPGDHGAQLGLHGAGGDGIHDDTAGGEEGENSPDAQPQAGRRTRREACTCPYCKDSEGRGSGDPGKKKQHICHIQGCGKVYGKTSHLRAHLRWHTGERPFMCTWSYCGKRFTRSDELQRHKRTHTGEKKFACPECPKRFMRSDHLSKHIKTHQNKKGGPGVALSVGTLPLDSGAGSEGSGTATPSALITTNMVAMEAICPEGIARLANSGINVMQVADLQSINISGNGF
Compound,outcome,AC50
CCc1ccc(O)c(OC)c1,inactive,–
CCOC(=O)CCc1ccccc1,inactive,–
COS(=O)(=O)O,inactive,–
CN(C)CCOC(C)(c1ccccc1)c1ccccn1 (stereo not given),inactive,–
CCOc1ccc(NC(=O)CC(C)=O)cc1,inactive,–
C=CC(=O)OCCCC,inactive,–
C[C@H]1C[C@@H](O)CC(C)(C)C1,inactive,–
CCCCC(CC)COC(=O)c1ccc(O)cc1 (stereo not given),inactive,–
Cc1occc(=O)c1OC(=O)C(C)C,inactive,–
Cc1ccc(N)c(S(=O)(=O)O)c1,inactive,–
CC[N+](C)(CC)CC,inactive,–
CCO/C=C1\N=C(c2ccccc2)OC1=O,inactive,–
CCCCCC(=O)CC,inactive,–
CN(C)CCOc1ccc(/C(=C(/CCCl)c2ccccc2)c2ccccc2)cc1,inactive,–
CCc1cc(Cc2cc(CC)cc(C(C)(C)C)c2O)c(O)c(C(C)(C)C)c1,–,11.1 µM (active)
C/C=C(\C)C(=O)OCCc1ccccc1,inactive,–
O=C1OC(=O)c2c(Br)c(Br)c(Br)c(Br)c21,inactive,–
CCOc1ccccc1O,inactive,–
C=C(C)[C@@H]1CC=C(C)C(=O)C1,inactive,–
CCCCCCCC(=O)OCCCCCC,inactive,–

Compound,outcome,AC50
CCCCC1CCC(O)CC1 (stereo not given),inactive,–
CS(C)=O,inactive,–
NC1CCCCC1N (stereo not given),inactive,–
C[C@H]1O[C@@H](O[C@H]2[C@@H](O)C[C@H](O[C@H]3[C@@H](O)C[C@H](O[C@H]4CC[C@@]5(C)[C@H](CC[C@@H]6[C@@H]5C[C@@H](O)[C@]5(C)[C@@H](C7=CC(=O)OC7)CC[C@]65O)C4)O[C@@H]3C)O[C@@H]2C)C[C@H](O)[C@@H]1O,–,0.042 µM (active)
CC(=O)OCCCc1ccccc1,inactive,–
CCCCCCC(O)CCCCCCCCCCC(=O)O (stereo not given),inactive,–
CCCC(=O)OCCc1ccccc1,inactive,–
C=C(C)C(=O)OCCOCCOCCOC(=O)C(=C)C,inactive,–
O=C(O)COCC(=O)O,inactive,–
CC(=O)CC(=O)Nc1ccccc1,inactive,–
CC(C)OCCO,inactive,–
CCCCCCCCN1CCCC1=O,inactive,–
CCCC1O[C@@H]2C[C@H]3[C@@H]4CCC5=CC(=O)C=C[C@]5(C)[C@H]4[C@@H](O)C[C@]3(C)[C@]2(C(=O)CO)O1 (stereo not given in full),inactive,–
C=C(C)C(=O)OCC(CC)(COC(=O)C(=C)C)COC(=O)C(=C)C,inactive,–
O=C1c2ccccc2C(=O)c2c(O)ccc(O)c21,inactive,–
Cc1ccc(S(=O)(=O)Oc2ccc(N=Nc3ccc(-c4ccc(N=Nc5c(O)ccc6cc(S(=O)(=O)O)cc(S(=O)(=O)O)c56)c(C)c4)cc3C)cc2)cc1,inactive,–
O=Cc1ccccc1S(=O)(=O)O,inactive,–
COC(=O)c1ccc(OC)cc1,inactive,–
CCCCCCCCCCCC(=O)OCC(O)CO (stereo not given),inactive,–
CCCCOCC,inactive,–
